Assay results published in PubChem BioAssay (NCI).
This is part of a sample that, as a whole, favours compounds with a hit. Of some 83,000 tested, about 20% had one in any assay.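 Testing used 96-well plates and a 48-hour single-concentration exposure. Example: -40 means 40% of the starting cells died.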 Active and inactive are the calls of the source. The calls were made as follows: active = growth percent below 10; inactive = the rest.

Assays:
Assay in all cases: NCI-60 one-dose screen, 48 h (100 = growth as untreated, 0 = no growth, -100 = all killed)
[1] = system: HT29 colon; settings: 10 µM unless noted
[2] = system: SNB-75 CNS; settings: 10 µM unless noted
[3] = system: SNB-19 CNS; settings: 10 µM unless noted
[4] = system: U251 CNS; settings: 10 µM unless noted
[5] = system: PC-3 prostate; settings: 10 µM unless noted
[6] = system: SK-MEL-5 melanoma; settings: 10 µM unless noted
[7] = system: UACC-62 melanoma; settings: 10 µM unless noted
[8] = system: LOX IMVI melanoma; settings: 10 µM unless noted
[9] = system: SK-MEL-28 melanoma; settings: 10 µM
[10] = system: SK-MEL-2 melanoma; settings: 10 µM unless noted

Measured: growth

O=C(NC1CCCCC1)C(c1cccs1)N(CCc1ccccc1)C(=O)c1ccco1 (stereo not given)
inactive: [1] 69.6% | [2] 91.2% | [3] 96.4% | [4] 96.9% | [5] 92.9% | [6] 97.5% | [7] 90.3% | [8] 94.7% | [9] 105% | [10] 84%

O=C(NCc1ccco1)C1CN(c2ccc(Cl)cc2)N(c2ccc(Cl)cc2)C1=O (stereo not given)
inactive: [1] 16.4% | [2] 16.8% | [3] 54.4% | [4] 33.9% | [5] 27% | [6] 41.8% | [7] 24.4% | [8] 45.9% | [9] 66.2% | [10] 49.2%

Cc1cccc2c(=O)c3c(sc12)c(NCCN)nc1ccccc13
active: [1] -54.9% | [3] -2.48% | [4] -77.2% | [5] -42.9% | [6] -22.9% | [7] -86.6% | [8] -92.9% | [9] -86.1% | [10] -34.9%
inactive: [2] 15.2%

O=C(Nc1ccc(Cl)cc1F)c1cc(Br)ccc1O
active: [2] -13.6% | [4] 1.1% | [5] -0.306% | [6] -87.2% | [7] -21.8% | [10] -16.3%
inactive: [1] 42.4% | [3] 20.4% | [8] 16.1% | [9] 13.2%

CNC(=O)c1cc(Oc2ccc(CC(=O)Nc3cc(C(C)(C)C)cn3C)cc2)ccn1
active: [6] 8.83%
inactive: [1] 88% | [2] 52.4% | [3] 69.9% | [4] 88.6% | [5] 75.9% | [7] 62.9% | [8] 67% | [9] 79.8% | [10] 67.1%

O=C1/C(=C/c2ccc(O)cc2)COc2ccc(O)cc21
inactive: [1] 98.3% | [2] 96.4% | [3] 99.9% | [4] 80% | [5] 94.3% | [6] 102% | [7] 92.8% | [8] 70.1% | [9] 105% | [10] 114%

COc1cc2cc3c(=O)n4c(cc5cc(OC)ncc54)c(=O)n3c2cn1
inactive: [1] 111% | [2] 94.2% | [3] 105% | [4] 104% | [5] 97.2% | [6] 109% | [7] 111% | [8] 100% | [9] 106% | [10] 98%

COc1ccc(C2Nc3ncnc(N)c3N=C3c4ccccc4C(=O)C32)cc1 (stereo not given)
inactive: [1] 98.2% | [2] 71.5% | [3] 82.2% | [4] 90.9% | [5] 78% | [6] 95.6% | [7] 117% | [8] 92.8% | [9] 113% | [10] 88.5%

CCN(CC)CCNC(=O)C(Cl)=C1C(Cl)=C(Cl)C(Cl)=C1Cl
inactive: [1] 41.3% | [2] 48.4% | [3] 85.5% | [4] 40.8% | [5] 56.2% | [6] 47% | [7] 55.1% | [8] 22.6% | [9] 72.7% | [10] 47.6%

CCN1C(=O)N(CC)C2C1NN=c1s/c(=C3\C(=O)N(C(C)C)c4ccccc43)c(=O)n12 (stereo not given)
inactive: [2] 41.2% | [3] 31.3% | [4] 20.6% | [5] 25.8% | [7] 16.9% | [8] 20.7% | [9] 57.4% | [10] 23.8%
active: [1] 2.15% | [6] 2.79%

CC(C)CCNCC(O)Cn1c2ccccc2c2ccccc21 (stereo not given)
active: [1] -12.7% | [2] -3.3% | [6] -20.6% | [8] 1.91%
inactive: [3] 24.4% | [4] 14.4% | [5] 20.2% | [7] 14.1% | [9] 14.9% | [10] 13.7%

O=C(Nc1ccc(N2CCNCC2)cn1)c1[nH]ncc1Nc1ncnc2sc3c(c12)CCC3
inactive: [2] 85.7% | [3] 10.7% | [6] 59.7% | [7] 38.9% | [10] 89.7%
active: [1] -42.3% | [4] -71.9% | [5] -30.6% | [8] -79.6% | [9] -40.3%

COc1ccc(Cn2c(Br)c3c(c2-c2cc(OC)c(OC)c(OC)c2)CCc2sc(NC(=O)c4ccc(OC)cc4)nc2-3)cc1
inactive: [1] 101% | [2] 82.4% | [3] 98.5% | [4] 98.6% | [5] 84.2% | [6] 86.7% | [7] 94.9% | [8] 92.5% | [9] 105% | [10] 96.7%

Cc1cc2c(c(C)c1Cl)C(=O)/C(=C/c1cccc([N+](=O)[O-])c1)O2
inactive: [1] 95.4% | [2] 102% | [3] 96.8% | [4] 93% | [5] 100% | [6] 96.6% | [7] 82% | [8] 102% | [9] 102% | [10] 97.7%

COc1c(B(O)O)cccc1-c1nc2ccc3[nH]ncc3c2c2c1C1CCC2C1 (stereo not given)
active: [2] 2.23%
inactive: [1] 71.9% | [3] 74% | [4] 66.4% | [5] 76.9% | [6] 75.7% | [7] 70.3% | [8] 52% | [9] 104% | [10] 80.8%

FC(F)(F)c1cccc(CNC2CCN(CCc3ccccc3)CC2)c1
inactive: [1] 46.9% | [2] 71.2% | [3] 91.7% | [4] 77.4% | [5] 25.2% | [6] 90% | [7] 86.4% | [8] 56% | [9] 85.1% | [10] 91%

CCn1c(SCC(=O)Nc2cc(C(F)(F)F)ccc2Cl)nc2ccccc2c1=O
active: [7] -79.1% | [8] -7.15% | [9] -28.6%
inactive: [1] 15.7% | [2] 13.4% | [3] 93.5% | [4] 47.9% | [5] 17.5% | [6] 25.7% | [10] 87.3%

CCCCOCc1cc(CN2CCN(C)CC2)c(O)c2ncccc12
inactive: [1] 96% | [2] 68.2% | [3] 48.6% | [4] 27.8% | [5] 34.3% | [6] 50.6% | [7] 53% | [8] 35.9% | [9] 74.7% | [10] 97.7%

O=C(/C=C/c1ccccc1)c1ccc(Nc2nc(NCCO)nc(Nc3ccc(Cl)cc3)n2)cc1
inactive: [1] 30.2% | [2] 69.2% | [3] 79.6% | [4] 23% | [5] 77.8% | [6] 80.2% | [7] 78.7% | [8] 30.6% | [9] 88.2% | [10] 95.4%

COc1nccc2cc3c(=O)n4c(cc5ccccc54)c(=O)n3c12
inactive: [1] 112% | [2] 89.2% | [3] 108% | [4] 101% | [5] 87.8% | [6] 96.6% | [7] 101% | [8] 97.1% | [9] 109% | [10] 94.3%

NCCOc1ncccc1/C=C1\c2ccccc2-c2ccc(F)cc21
active: [4] 8.04% | [8] -11.5%
inactive: [1] 13% | [2] 15.7% | [3] 16% | [5] 42.5% | [6] 25.1% | [7] 34.8% | [9] 70.2% | [10] 112%

O=C(Cn1cc(COc2ncnc3c2cnn3-c2ccccc2)nn1)Nc1cccc2ccccc12
inactive: [1] 102% | [2] 74.9% | [3] 88.4% | [4] 96.7% | [5] 95.8% | [6] 92.5% | [7] 83.9% | [8] 97.5% | [9] 100% | [10] 113%

COc1ccc2c(c1)C=C1CSCC3=Cc4cc(OC)ccc4OC13O2
inactive: [2] 23.9% | [3] 28.9% | [4] 18.7% | [5] 19.3% | [6] 14% | [7] 14.2% | [8] 24.1% | [9] 60% | [10] 52.6%
active: [1] 6.74%

NNC(=O)CNC(=O)Nc1n[nH]c(=S)s1
inactive: [1] 95.9% | [2] 92.1% | [3] 106% | [4] 105% | [5] 95.9% | [6] 105% | [7] 104% | [8] 98.1% | [9] 106% | [10] 97.7%

C=C1C(=O)O[C@H]2[C@H]1CC/C(COC(=O)/C=C\C(=O)O)=C\CC[C@@]1(C)O[C@@H]21
inactive: [1] 108% | [2] 79.4% | [3] 98.8% | [4] 108% | [5] 102% | [6] 102% | [7] 98% | [8] 99.4% | [9] 98.8% | [10] 112%

COc1ccc(C2c3ccc4ccccc4c3Oc3ncn(CCCn4ccnc4)c(=N)c32)cc1OC (stereo not given)
inactive: [1] 20.7% | [2] 84.4% | [3] 79.2% | [4] 61% | [5] 52.6% | [6] 63.7% | [7] 69.1% | [8] 35.9% | [9] 68.2% | [10] 81.4%

CCC(C)(C)C(=O)O[C@H]1C[C@@H](C)C=C2C=C[C@H](C)[C@H](CC[C@@H]3CC=CC(=O)O3)[C@H]21
active: [8] -47.4%
inactive: [1] 44.5% | [2] 80.4% | [3] 84% | [4] 82.2% | [5] 49.1% | [6] 71% | [7] 72.5% | [9] 79.2% | [10] 86.1%
